Screening data as filed in PubChem.
Rows were chosen to be rich in hits. Some 6% of all compounds tested hit in one or more screens of this group.
Sfp PPTase inh – Sfp phosphopantetheinyl transferase inhibition. Potency, µM, without a hit: largest response in the series, negative = inhibition, actives largely listed as inhibitors. Q9F4F7. 3.5% of 310,000 active. AID 1490. Biochemical Sfp PPTase activity, qHTS;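 further: the enzyme is Sfp with the accession as filed and its product quenches rhodamine fluorescence; 0% = enzyme reaction without inhibitor and -100% = no enzyme wells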
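Buffer: 50 mM Hepes-Na pH 7.6, 10 mM MgCl2, 0.01% Nonidet P-40, 0.01% BSA. Enzyme 15 nM, pre-exposed to compound 15 min; substrates then added and fluorescence change tracked over 30 min.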
Tau fibril FP – inhibitors of human tau fibril formation; P10636; K18 P301L tau heparin fibrillization, Alexa594 FP, 6 h; Potency, µM (doses to about 57.7 µM), for the others: at the top dose activity, negative = inhibition, hits mostly inhibitors; 0.39% of 280,000 active; AID 1468; further: nearly all actives have a fitted effect of over 55% in size
Target sequence (P10636 561-689 P618L limits assumed): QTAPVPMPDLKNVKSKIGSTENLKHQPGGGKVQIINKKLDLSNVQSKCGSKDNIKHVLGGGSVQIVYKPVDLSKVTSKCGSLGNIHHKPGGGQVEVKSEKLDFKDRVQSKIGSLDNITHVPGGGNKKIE
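Human tau K18 […] P301L fragment, 15 uM unlabeled plus 0.24 uM Alexa 594-labeled tau (final), with compound and 20 uM heparin in 100 mM sodium acetate pH 7; 6 hr at 37 C, then Alexa 594 FP read.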
Tau fibril ThT – blocks human tau fibril formation measured by thioflavin T; Potency, µM (doses to about 57.4 µM), for inactives: at the top dose activity, negative = inhibition, most hits filed as inhibitors; P10636; 2.1% of 270,000 active; recombinant tau K18 P301L, heparin-induced fibrillization, ThT fluorescence; further: nearly all actives have a fitted effect of over 55% in size
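K18 P301L tau (15 uM + 0.24 uM Alexa 594-tagged), heparin 20 uM, NaOAc pH 7, 6 h 37 C; ThT 30 uM, 1 h RT, ex 450/em 510 nm.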
VDR inhibitor – vitamin D3 receptor (human) inhibition; VDR-SRC2-3 peptide fluorescence polarization, 2 h; Potency, µM, inactives show max response, negative = inhibition, usual class: inhibitors; P11473; 0.93% of 400,000 active
Target sequence (P11473 whole entry, looked up): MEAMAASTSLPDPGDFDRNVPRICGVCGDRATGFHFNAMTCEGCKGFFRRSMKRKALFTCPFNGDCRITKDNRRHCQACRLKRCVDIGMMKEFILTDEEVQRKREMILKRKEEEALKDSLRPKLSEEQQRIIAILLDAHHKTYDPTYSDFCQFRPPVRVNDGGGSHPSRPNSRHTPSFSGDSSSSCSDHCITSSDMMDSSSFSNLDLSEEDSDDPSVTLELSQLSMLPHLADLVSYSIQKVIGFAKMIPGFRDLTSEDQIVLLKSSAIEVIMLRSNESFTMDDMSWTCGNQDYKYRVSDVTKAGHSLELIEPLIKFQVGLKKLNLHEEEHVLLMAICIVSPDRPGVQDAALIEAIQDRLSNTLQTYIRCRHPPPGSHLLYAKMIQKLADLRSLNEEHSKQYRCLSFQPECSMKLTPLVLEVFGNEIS
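The screen uses fluorescence polarization to detect compounds that interfere with recruitment of the SRC2-3 coactivator peptide to VDR; plates are read after 2 h at room temperature.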
Tau fluor counter – counter-screen for tau fibril formation inhibitors; tau K18 P301L Alexa594 fluorescence, heparin fibrillization; Potency, µM (titrated, usually from 57.7 µM), for inactives: at the highest dose activity change, negative = decrease; 0.93% of 280,000 active; AID 1463; further: nearly all actives have a fitted effect of over 55% in size
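Human tau K18 P301L (15 uM unlabeled, 0.24 uM Alexa 594-labeled) in 100 mM sodium acetate pH 7 with 20 uM heparin, 6 hr at 37 C. ThT 30 uM added, 1 hr ambient; Alexa 594 FP and total fluorescence read at 555/632 nm.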
PLK1 PBD block – PLK1 (human) polo-box domain binding inhibition. Plk1 PBD binding of FITC phosphopeptide, fluorescence polarization. Potency, µM, inactives show max response, negative = inhibition, hits mostly inhibitors. 2.8% of 360,000 active. AID 720504; further: series mostly up to about 57 µM; nearly all actives have a fitted effect of over 65% in size
The depositor's hits bear a star; [ ] = remark or other dose. The call rests on the fitted dose curve; in most records, active means well fitted curve in the direction sought with a large enough effect; inconclusive means small, poorly fitted or top-dose-only effect, or another doubt; inactive means no such curve, though single readings can be large; an effect the other way counts as inactive or inconclusive. Unless noted, on the % scale 0 is the no-effect control and ±100 the full control effect; potency means the concentration at half of the fitted maximal effect.

What do the screens show for `COc1ccc(C(=O)Nc2nc3c(s2)Cc2c(Br)ccc(OC)c2-3)cc1OC`?
Tau fibril FP: -7%; Tau fibril ThT: inconclusive; VDR inhibitor: -1%; Tau fluor counter: -27%

What do the screens show for `Cc1cc(N2CCCCC2)nc2ccc(NC(=O)c3ccc(Br)o3)cc12`?
Sfp PPTase inh: 5%; Tau fibril FP: inconclusive; Tau fibril ThT: 8.9µM*; VDR inhibitor: 24%; Tau fluor counter: 25µM*[quencher]; PLK1 PBD block: -7%

How did O=C(Nc1nncs1)c1cccc(S(=O)(=O)N2CCc3ccccc32)c1 do in these assays?
Sfp PPTase inh: 12%; Tau fibril FP: -7%; Tau fibril ThT: 2%; VDR inhibitor: inconclusive; Tau fluor counter: -10%; PLK1 PBD block: 3.4µM*

Results for CC(C)C(C)(C#N)NC(=O)CSc1nnc(-c2ccncc2)n1Cc1ccccc1 (stereo not given) ?
Sfp PPTase inh: 11%; Tau fibril FP: -11%; Tau fibril ThT: -1%; VDR inhibitor: inconclusive; Tau fluor counter: -3%; PLK1 PBD block: 21µM*

What do the screens show for `CC(C)Cc1nc(S(=O)(=O)c2ccc(Cl)cc2)c(N2CCOCC2)o1`?
Sfp PPTase inh: 40µM*; Tau fibril FP: inconclusive; Tau fibril ThT: inconclusive; VDR inhibitor: -12%; Tau fluor counter: -17%; PLK1 PBD block: -24%

Results for Cc1cc2cc(CNC(=O)c3cc4ccccc4o3)ccc2n1C ?
Sfp PPTase inh: 10%; Tau fibril FP: -4%; Tau fibril ThT: inconclusive; Tau fluor counter: -15%

Results for COc1ccc(C2N(c3ccccc3)C(=O)C2(F)F)cc1OC (stereo not given) ?
Sfp PPTase inh: 3%; VDR inhibitor: -1%; PLK1 PBD block: -3%

How did O=C(c1nnsc1S(=O)c1ccc(Cl)cc1)N1CCOCC1 (stereo not given) do in these assays?
Sfp PPTase inh: 56µM*; Tau fibril FP: inconclusive; Tau fibril ThT: inconclusive; VDR inhibitor: 7.9µM*; Tau fluor counter: -13%; PLK1 PBD block: 1.1µM*

How did COc1cccc(CNC(=O)c2cc3n(n2)CCCN(Cc2ccc(C)cc2)C3=O)c1OC do in these assays?
Tau fibril FP: 3%; Tau fibril ThT: -5%; VDR inhibitor: 8%; Tau fluor counter: 0%

How did COc1ccc(/C=C2/C(=O)N(c3nc4ccccc4s3)N=C2CSc2ccc(Cl)cc2)cc1 do in these assays?
Sfp PPTase inh: -13%; Tau fibril FP: -12%; Tau fibril ThT: inconclusive; VDR inhibitor: -3%; Tau fluor counter: inconclusive; PLK1 PBD block: 8.4µM*

Results for CC1(OC(=O)CCc2ccccc2)C(=O)C=C2C=C3CCCN3C=C2C1=O (stereo not given) ?
Sfp PPTase inh: inconclusive; Tau fibril FP: inconclusive; Tau fibril ThT: 3.5µM*; VDR inhibitor: -8%; Tau fluor counter: -24%[11.6 µM]; PLK1 PBD block: -26%

Results for CC1NC(=O)NC1CCCCC(=O)O (stereo not given) ?
Sfp PPTase inh: 11%; Tau fibril FP: -5%; Tau fibril ThT: -13%; VDR inhibitor: 2%; Tau fluor counter: -7%; PLK1 PBD block: 11µM*

What do the screens show for `CCCCNC(=O)CSc1nnc(C)c2c(C)n(-c3ccccc3)nc12`?
Tau fibril FP: -3%; Tau fibril ThT: -9%; VDR inhibitor: -5%; Tau fluor counter: -2%

Results for O=C(O)c1ccc(-c2sc(Nc3ccccc3)n[n+]2-c2ccccc2)cc1 ?
Sfp PPTase inh: 50µM*; VDR inhibitor: 5%; PLK1 PBD block: -5%

Results for CCOC(=O)c1cc(C)n(CC2CCC(C(=O)Nc3ccc(Cl)cc3)CC2)c1C (stereo not given) ?
Tau fibril FP: -3%; Tau fibril ThT: -3%; VDR inhibitor: 11%; Tau fluor counter: -21%

Results for CN(C)c1ccc(C(=O)OCC(=O)NC2CCCCCC2)cc1 ?
Sfp PPTase inh: -18%; Tau fibril FP: 6%; Tau fibril ThT: -15%; VDR inhibitor: 4%; Tau fluor counter: -12%; PLK1 PBD block: -10%

Results for Cc1ccc(CNC(=O)C2CCN(S(=O)(=O)c3c(C)noc3/C=C/c3ccco3)CC2)cc1 ?
Sfp PPTase inh: 40µM*; Tau fibril FP: 10%; Tau fibril ThT: -13%; VDR inhibitor: -12%; Tau fluor counter: -19%; PLK1 PBD block: -4%

Results for CCS(=O)(=O)c1ccc(N=Nc2ccc(O)c3ncccc23)c(OC)c1 ?
Sfp PPTase inh: -6%; Tau fibril FP: 15%; Tau fibril ThT: inconclusive; VDR inhibitor: -8%; Tau fluor counter: inconclusive; PLK1 PBD block: -1%

Results for O=C(CCN1CCN(c2ccccc2)CC1)N/N=C/c1ccc(O)c(O)c1O ?
Sfp PPTase inh: 8.9µM*; Tau fibril FP: -2%; Tau fibril ThT: 7%; VDR inhibitor: -15%; Tau fluor counter: 2%; PLK1 PBD block: 11µM*

Results for CCOC(=O)c1sc2nc3c(SCCC(=O)O)cc(C(=O)c4cc(OC)ccc4O)cn3c(=O)c2c1C ?
Sfp PPTase inh: -22%; Tau fibril FP: -4%; Tau fibril ThT: 25µM*; VDR inhibitor: -4%; Tau fluor counter: -24%; PLK1 PBD block: inconclusive

Results for COC(=O)c1cc(OC)c(OC)cc1NC(=O)CCCCCN1C(=O)CCC1=O ?
Sfp PPTase inh: 8%; Tau fibril FP: -6%; Tau fibril ThT: -7%; VDR inhibitor: -4%; Tau fluor counter: -3%; PLK1 PBD block: 30µM*

How did COCCNC(=O)Cc1ccc(Br)cc1 do in these assays?
Sfp PPTase inh: -4%; Tau fibril FP: -1%; Tau fibril ThT: 20%; VDR inhibitor: 1%; Tau fluor counter: 12%; PLK1 PBD block: -4%

How did CCCCOC(=O)Nc1nnc(C(C)C)s1 do in these assays?
Sfp PPTase inh: 9%; Tau fibril FP: -12%; Tau fibril ThT: 8%; VDR inhibitor: 4%; Tau fluor counter: 1%; PLK1 PBD block: -9%

Results for CCOC(=O)c1cccc(NS(=O)(=O)c2ccc3[nH]c4c(c3c2)CCCC4)c1 ?
Tau fibril FP: -2%; Tau fibril ThT: -1%; VDR inhibitor: -1%; Tau fluor counter: 10µM*[quencher]

What do the screens show for `Cc1ccsc1CCN1C(=O)N(c2ccc(F)cc2)C(=O)C1CC(=O)Nc1ccccc1` (stereo not given)?
Tau fibril FP: inconclusive; Tau fibril ThT: -4%; VDR inhibitor: 8%; Tau fluor counter: inconclusive

What do the screens show for `CCOc1ccc(S(=O)(=O)NCCC(=O)NCC(c2ccc(F)cc2)N2CCOCC2)cc1` (stereo not given)?
VDR inhibitor: -20%; PLK1 PBD block: -10%

How did Fc1cccc(Cc2c(-c3ccccc3)nc3ccc(Br)cn23)c1 do in these assays?
PLK1 PBD block: -4%

Results for COc1ccccc1Nc1nc(-c2sc(NC(=O)CC(C)C)nc2C)cs1 ?
Sfp PPTase inh: inconclusive; Tau fibril FP: 5%; Tau fibril ThT: inconclusive; VDR inhibitor: inconclusive; Tau fluor counter: inconclusive; PLK1 PBD block: -19%

What do the screens show for `CCOc1ccc(CCNC(=O)CCc2cn(Cc3ccc(C)cc3)c3ccccc23)cc1`?
Tau fibril FP: 6%; Tau fibril ThT: -5%; VDR inhibitor: 8%; Tau fluor counter: -8%
